Results from PubChem BioAssay (NCI).
About 83,000 compounds went through this panel and 20% of them were active in at least one assay; those are over-represented in the sample as a whole.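 Negative percent growth values reflect cell death: -40 means 40% of the cells present at the start died, and -100 means all died.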 Values without a mark were called inactive. Calls of active or inactive are those of the source. Rule for the calls: active = growth percent below 10; inactive = the rest.

Tested on: HL-60(TB) leukemia
Assay: NCI-60 one-dose screen, 48 h (100 = growth as untreated, 0 = no growth, -100 = all killed)
Conditions: 10 µM unless noted

SMILES	growth
CC(C)CN1CC(C(=O)Nc2ccc3c(c2)-c2ccccc2C3)CC1=O (configuration not stated)	91.7% [50 µM]
COc1ccc(NC(=O)CSc2oc(-c3ccccc3)nc2S(=O)(=O)c2ccc(Cl)cc2)c(OC)c1	49.4%
N#CCC1=NC(c2cccs2)=Nc2ccccc2S1	90.9%
CNC(=O)c1cc(Oc2ccc3nc(NC(=O)NC(C)C)sc3c2)ccn1	47.8%
CCCCCCCCCCCCCCCC(=O)NS(=O)(=O)OC[C@H]1O[C@@H](n2cnc3c(N)ncnc32)[C@H](O)[C@@H]1O	-11.6% (active)
O=[N+]([O-])c1ccc(NCSc2ccc(Cl)cc2)cc1	83.2%
Cc1c2c[n+](C(C)C)ccc2c(C)c2c1[nH]c1ccccc12	14.4%
N#C/C(=C\c1ccc(-c2ccc(F)cc2)o1)c1nc(-c2ccco2)cs1	98%
Cc1ccc(S(=O)(=O)NCCNc2cc(-c3cn(C(C)(C)C)nc3-c3cccc(O)c3)ccn2)cc1	65.8%
Cc1ccc(Nc2ccc(O)c3c2C(=O)c2c(O)ccc(Nc4ccc(C)cc4)c2C3=O)cc1	108%
Clc1ncn[nH]1	103%
N#Cc1ccccc1-c1ccc(CN2C(=O)S/C(=C\c3ccc(Br)cc3)C2=O)cc1	96.2%
CCCC1OC(c2ccco2)OCC1CC (configuration not stated)	102%
Clc1nc(Cl)c2ncn(CC#CCn3cnc4c(Cl)nc(Cl)nc43)c2n1	-58.3% (active)
Cc1nc([C@H]2CC[C@H]3[C@@H]4CCC5=CC(=O)CC[C@]5(C)[C@H]4CC[C@]23C)cs1	4.93% (active)
COc1ccc(C(=O)c2cc(OC)c(OC)c(OC)c2)cc1/C=C/C(=O)c1ccc2c(c1)OCO2	27.5%
CC(C)c1ccc(Cc2cnc(NC(=O)c3cc(Br)cs3)s2)cc1	-24% (active)
CC[C@H](Nc1ncnc2nc[nH]c12)c1nc2cccc(F)c2c(=O)n1-c1ccccc1	66.8%
O=C1c2ccccc2C(=O)c2c(NCCN=Cc3c(O)ccc4ccccc34)cccc21	66.3%

SMILES	growth
COc1cc2c(c(OC)c1O)C(=O)C(OC)C(c1ccc(O)c(O)c1)O2 (configuration not stated)	-28.6% (active)
COc1ccc2c(c1)CC[C@@H]1[C@@H]2CC[C@]2(C)c3c(cc(C#N)c4c3sc3ccccc34)C[C@@H]12	91.7%
CCOC(=O)c1c(C)n(-c2ccc(Cl)cc2)c2ccc(OC(=O)/C=C/c3ccccc3)cc12	57.1%
Cc1ccc(S(=O)(=O)Nc2ccccc2)cc1N	96%
Cn1cc(-c2csc(-c3cn(CCO)c4ccc(F)cc34)n2)c2cccnc21	50.2%
COc1cccc(C2CC(=O)Nc3c2c(C)nn3-c2nc3ccccc3[nH]2)c1OC (configuration not stated)	18.9%
Cc1nnc(N/N=C/c2ccc([N+](=O)[O-])o2)[nH]c1=O	-34.8% (active)
COc1ccc(C(=O)c2nccc3cc(OC)c(OC)cc23)cc1OC	102%
O=C(NNC(=O)N1c2ccccc2C=Cc2ccccc21)c1ccc2ccccc2c1	90%
N#Cc1c2c([nH]c(=O)c1C(N)=O)CCCCC2	104%
CC[N+](CC)=c1sc2c(s1)C(c1ccc(Cl)cc1)Oc1ccc(Cl)cc1-2 (configuration not stated)	-34.3% (active)
COc1cc(/C=C2\CCCC3=C2N=C2SC=NN2C3c2cc(OC)c(OC)c(OC)c2)cc(OC)c1OC (configuration not stated)	-1.19% (active)
CC(=O)O[C@@]12CO[C@@H]1C[C@H](O)[C@@]1(C)C(=O)[C@H](O)C3=C(C)[C@@H](OC(=O)[C@H](O)[C@@H](NC(=O)OC(C)(C)C)c4ccccc4)C[C@@](O)([C@@H](OC(=O)c4ccccc4)C12)C3(C)C (some centres not stated)	-12.9% (active)
COc1cc2c(cc1NC(=O)C(F)(F)F)-c1ccc(NC(=O)C(F)(F)F)cc1C2	99.3%
CC(C)CC(=O)C(CCc1ccccn1)C(C)C (configuration not stated)	108%
CC(=O)[C@@H]1CC[C@]2(C(=O)n3ccnc3)CC[C@]3(C)[C@H](CC[C@@H]4[C@@]5(C)Cc6c([nH]c7ccccc67)C(C)(C)[C@@H]5CC[C@]43C)[C@@H]12	90.9%
O=C(Nc1ccc(Cl)cc1)C1=NCCCCN1	96.6%
COc1cc(/C=C2/C=C(c3ccc(C(C)(C)C)cc3)N(CCc3ccc(S(N)(=O)=O)cc3)C2=O)cc(OC)c1OC	20.5%
